From PubChem BioAssay
LmPK inh: inhibitors of Leishmania mexicana pyruvate kinase | AID 1721 | Q27686 | purified LmPK, Kinase-Glo ATP luminescence, 1 h | 290,000 tested, 0.37% active | Potency, µM (series often up to 57.5 µM), for inactives: top-dose activity change, negative = inhibition, hits mostly inhibitors; further: on the % scale 0 is the no-effect control and ±100 the full control effect
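Purified LmPK (0.1 nM) converted ADP (0.1 mM) to ATP with PEP (0.5 mM) in imidazole buffer pH 7.2 with KCl and MgCl2, 1 h at room temperature. ATP was read by Kinase-Glo luminescence; data normalized to uninhibited and no-enzyme controls.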
TbPYK inhibitor: blocks Trypanosoma brucei pyruvate kinase; Q57TT1; TbPYK enzyme, Kinase-Glo Plus ATP luminescence, 45 min; Potency, µM (highest dose often 76.8 µM), without a hit: at the top dose activity, negative = inhibition, hits mostly inhibitors; 410,000 tested, 0.12% active; further: on the % scale 0 is the no-effect control and ±100 the full control effect; nearly all actives have a fitted effect of over 50% in size
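Enzyme and substrate buffer are dispensed first and compound is pin-transferred. ADP at 130 uM final then starts the reaction, which runs 45 min at room temperature. Detection reagent is added for 10 min before luminescence is imaged.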
Giardia FBPA inh-1: blocks Giardia fructose-bisphosphate aldolase activity; A8B2U2; purified Giardia FBPA; Potency, µM (series often up to 59.6 µM), for inactives: at the top dose activity, negative = inhibition, hits mostly inhibitors; 290,000 tested, 0.71% active; AID 2451; further: on the % scale 0 is the no-effect control and ±100 the full control effect; nearly all actives have a fitted effect of over 55% in size
Target sequence (A8B2U2 whole entry, looked up): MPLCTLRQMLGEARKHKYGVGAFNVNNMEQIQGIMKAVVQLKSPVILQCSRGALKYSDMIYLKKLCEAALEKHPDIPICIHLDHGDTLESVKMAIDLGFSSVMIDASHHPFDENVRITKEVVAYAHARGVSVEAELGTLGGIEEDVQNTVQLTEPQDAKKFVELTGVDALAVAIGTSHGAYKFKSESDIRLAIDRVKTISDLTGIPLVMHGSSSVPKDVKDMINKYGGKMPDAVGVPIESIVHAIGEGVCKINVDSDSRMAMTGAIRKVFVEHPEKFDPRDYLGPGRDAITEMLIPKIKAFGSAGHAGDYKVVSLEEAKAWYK
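40 nM FBPA preincubated 10 min at RT with compound (up to 57.5 uM final), then substrate plus GAPDH/TPI/NAD/arsenate coupling and diaphorase/resazurin added. Fluorescence read after 20 min at RT, 525/598 nm.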
NS1 function inh: influenza NS1 inhibition; Potency, µM (highest dose often 46.1 µM), for the others: at the top dose activity, positive = more growth; 270,000 tested, 0.4% active; AID 2326; calls by dose curve; further: actives are rising curves; nearly all actives have a fitted effect of over 50% in size
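A cell-based growth assay was used: compounds that relieve NS1-induced slow growth of budding yeast raise OD600. Assay medium was yeast nitrogen base with ammonium sulphate and -URA supplement, pH 6.0, with 2% galactose.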
AMA1 RON2 block: disrupts binding of P. falciparum AMA1 to RON2. AlphaScreen AMA1-biotinylated RON2 peptide binding. Potency, µM (doses to about 58.2 µM), for inactives: top-dose activity change, negative = inhibition, actives largely listed as inhibitors. 360,000 tested, 0.2% active;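 further: 0% = vehicle wells and -100% = peptide control; nearly all actives have a fitted effect of over 45% in size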
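AMA1 (3D7) with his tag at 25 nM final met compounds first, then biotinylated RON2 peptide at 25 nM; detection used donor plus acceptor beads, 10 µg/mL apiece, read by AlphaScreen after 30 min at room temperature.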
Giardia growth: blocks growth of Giardia lamblia trophozoites; 1,500 tested, 5% active; shares compounds with Giardia FBPA inh-1; Giardia lamblia trophozoite growth inhibition; Potency, µM (series often up to 57.5 µM), without a hit: at the highest dose activity change, negative = inhibition, most hits filed as inhibitors;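 further: trophozoites exposed to compound for 48 h at 37 °C; on the % scale 0 is the no-effect control and ±100 the full control effect; nearly all actives have a fitted effect of over 70% in size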
Mammalian tox: mammalian cytotoxicity of Giardia aldolase inhibitor hits; Potency, µM (highest dose often 57.5 µM), for the others: at the highest dose viability change, negative = toxicity, usual class: inhibitors; mammalian cell viability counter-screen, qHTS; AID 2786; 1,500 tested, 4% active; shares compounds with Giardia FBPA inh-1;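 further: Chinese hamster ovary cells used as mammalian cytotoxicity surrogate; viability measured as cellular ATP by luminescence; compound exposure lasted 48 h before reading; on the % scale 0 is the no-effect control and ±100 the full control effect; nearly all actives have a fitted effect of over 60% in size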
Giardia FBPA inh-2: confirmation of Giardia fructose-bisphosphate aldolase inhibitors; Potency, µM (titrated, usually from 57.5 µM), for inactives: at the highest dose activity change, negative = inhibition, hits mostly inhibitors; shares compounds with Giardia FBPA inh-1; purified Giardia aldolase enzyme activity, qHTS; 1,500 tested, 5% active; further: on the % scale 0 is the no-effect control and ±100 the full control effect; nearly all actives have a fitted effect of over 45% in size
Rabbit FBPA inh: selectivity test for Giardia aldolase inhibitors: rabbit aldolase. shares compounds with Giardia FBPA inh-1. Rabbit muscle FBPA enzyme inhibition, selectivity counter-screen. Potency, µM (top dose mostly 57.5 µM), without a hit: at the highest dose activity, negative = inhibition, usual class: inhibitors. 1,500 tested, 4% active; further: on the % scale 0 is the no-effect control and ±100 the full control effect; nearly all actives have a fitted effect of over 60% in size
Target sequence (P00883 whole entry, looked up): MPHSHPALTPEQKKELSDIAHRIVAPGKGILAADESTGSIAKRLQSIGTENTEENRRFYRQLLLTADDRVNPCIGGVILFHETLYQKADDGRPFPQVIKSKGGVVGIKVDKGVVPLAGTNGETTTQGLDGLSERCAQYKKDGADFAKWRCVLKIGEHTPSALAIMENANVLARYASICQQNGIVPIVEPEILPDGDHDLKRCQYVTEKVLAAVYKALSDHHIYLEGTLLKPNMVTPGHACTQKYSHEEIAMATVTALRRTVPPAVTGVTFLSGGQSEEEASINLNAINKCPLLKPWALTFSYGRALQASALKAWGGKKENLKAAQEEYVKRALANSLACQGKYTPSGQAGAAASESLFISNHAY
GAPDH coupling: GAPDH inhibition flagged for Giardia aldolase hits. shares compounds with Giardia FBPA inh-1. 1,500 tested, 6% active. AID 2795. Potency, µM (top dose mostly 57.5 µM), for inactives: at the highest dose activity change, negative = inhibition, hits mostly inhibitors. GAPDH coupling enzyme counterscreen, biochemical, qHTS; further: on the % scale 0 is the no-effect control and ±100 the full control effect; nearly all actives have a fitted effect of over 55% in size
Numbers without * were called inactive; ? = inconclusive; · = no result given; ! = a repeat was not active; [ ] = another dose, or the depositor's remark. Sampled rows, rich in hits. Any-hit rate of the full collection: about 1.2%. Unless noted, the call rests on the fitted dose curve; in most records, active means well fitted curve in the direction sought with a large enough effect; inconclusive means small, poorly fitted or top-dose-only effect, or another doubt; inactive means no such curve, though single readings can be large; an effect the other way counts as inactive or inconclusive. Potency means the concentration at half of the fitted maximal effect.

SMILES	LmPK inh	TbPYK inhibitor	Giardia FBPA inh-1	NS1 function inh	AMA1 RON2 block	Giardia growth	Mammalian tox	Giardia FBPA inh-2	Rabbit FBPA inh	GAPDH coupling
COc1ccc(C(=O)N2CCC3(CCCN(Cc4ccccc4OC)C3)CC2)cc1	·	11%	-5%	·	·	·	·	·	·	·
O=C(NC(=S)Nc1nc2ccccc2s1)c1ccco1	0%	-8%	5µM*	-3%	51%	7.9µM*	?	-3%	12%	8%
O=C(Nc1nnc(-c2ccc(Cl)cc2)o1)c1ccc(N2C(=O)CCC2=O)cc1	1%	-6%	23%	11%	57%	·	·	·	·	·
COc1ccc(NC(=O)C(NCC(C)C)c2ccccc2)cc1Cl (stereo unspecified)	-1%	-3%	14µM*	-3%	-17%	?	2%	8%	20%	2%
CC(C)C[C@@H](CC(=O)N[C@@H](CCC(=O)O)CC(=O)O)NC(=O)[C@@H]1CNCC[C@H]1NC(=O)C[C@H](CCCN)NC(=O)C[C@H](Cc1c[nH]c2ccccc12)NC(=O)[C@@H]1CCCC[C@H]1N	·	·	-20%	·	·	·	·	·	·	·
CN=c1scc(C)n1/N=C/c1ccc(O)cc1	2%	-6%	0%	-31%	-9%	·	·	·	·	·
CCCCc1nc(Cl)c(CO)n1Cc1ccc(-c2ccccc2-c2nn[nH]n2)cc1	-6%	-6%	13µM*!	18%	8%	?	6%	12%	26%	20%
CC1=NN(c2nc3ccccc3[nH]2)C(=O)C1Cc1ccccc1 (stereo unspecified)	-1%	-5%	18µM*	-59%	-9%	-21%	?	23%	6%	9%
COc1ccc(S(=O)(=O)N2c3ccc(Cl)cc3[C@](O)(c3ccccc3Cl)[C@@H]2C(=O)N2CCC[C@H]2C(N)=O)cc1OC	·	2%	0%	·	·	·	·	·	·	·
CC(C(=O)Nc1ccccc1C(F)(F)F)N1CCN(C)CC1 (stereo unspecified)	3%	3%	16µM*	2%	?	-7%[10.4 µM]	9%	4%	-3%	13%
Cc1ccc(C)c(OCCOCCN2CC(C)OC(C)C2)c1C (stereo unspecified)	-2%	-6%	18µM*	-10%	-14%	-2%[10.4 µM]	-1%	6%	5%	0%
CCN1CCC2(CC1)N=C(c1ccc(F)cc1)C(=S)N2	-19%	-9%	13µM*	·	0%	-18%	0%	-1%	4%	7%
O=C(Nc1ccc(Cl)cc1C(F)(F)F)C(Sc1nnc(-c2cccs2)o1)c1ccccc1 (stereo unspecified)	5%	-20%	-4%	25%	66%	·	·	·	·	·
Cn1c(SCC(=O)c2ccccc2)nnc1-c1cnccn1	-10%	?	20µM*	-15%	0%	17%	-4%	8%	2%	6%
Cc1ccsc1/C=C1/C(=O)NN(c2ccccc2)C1=O	?	-1%	?	·	-8%	·	·	·	·	·
CCN(CC)CCCNC(=O)CN1N=C(c2ccccc2)CCC1=O	·	-6%	·	·	·	·	·	·	·	·
Cc1c(NC(=S)NC(=O)c2cccc(Cl)c2)c(=O)n(-c2ccccc2)n1C	-1%	2%	13µM*	19%	8%	24%	16%	3%	12%	10%
O=C(CN1C(=O)C2CCCCC2C1=O)OCn1nnc2ccccc2c1=O (stereo unspecified)	2%	1%	4%	-6%	26%	·	·	·	·	·
CCCCCC1=C2CNC(CC(C)C)(C(=O)OC)C=C2C(C)C1=O (stereo unspecified)	·	·	-25%	·	·	·	·	·	·	·
COC(=O)c1c(-c2cccc(OC)c2)csc1N	-2%	-17%	-21%	-46%	-17%	·	·	·	·	·
COC(=O)C(C(=O)OC)[C@@H](NC(=O)OCc1ccccc1)c1ccccc1	·	·	0%	·	·	·	·	·	·	·
Cc1ccc([N+](=O)[O-])cc1NC(=S)NC(=O)c1c(Cl)cnn1C	1%	5%	7.9µM*	8%	0%	12%[38.3 µM]	0%	-2%	6%	-18%
CCN(CC)C(=O)CSc1n[nH]c(=S)n1N	-2%	6%	7.1µM*	1%	77%	-18%[38.3 µM]	-11%	-30%	-19%	-19%
OCC1O[C@H](Oc2ccc(O)cc2)C(O)C(O)C1O (stereo partly specified)	·	-5%	-4%	·	·	·	·	·	·	·
Cc1ccc(S(=O)(=O)Nc2cc(C)cn(Cc3ccccc3)c2=O)cc1	2%	-2%	13µM*	-31%	29%	?	-13%	?	?	32µM*
SMILES	LmPK inh	TbPYK inhibitor	Giardia FBPA inh-1	NS1 function inh	AMA1 RON2 block	Giardia growth	Mammalian tox	Giardia FBPA inh-2	Rabbit FBPA inh	GAPDH coupling
COc1cccc(C(=O)NC(=S)Nc2ccccc2N2CCCCC2)c1	-7%	-12%	16µM*	?	26%	?	-22%	-3%	-2%	7%
COc1ccc(OC)c(-c2noc(CSc3nnc(-c4ccccc4)n3-c3ccccc3)n2)c1	·	6%	·	·	·	·	·	·	·	·
Cc1no[n+]([O-])c1COc1cccc(/C=N/Nc2nncn2N)c1	0%	-5%	14µM*	1%	81%	39%	8%	18µM*	?	20µM*
C/C(CS(=O)(=O)c1ccc(Cl)cc1)=N/NC(N)=S	1%	-2%	16µM*	·	23%	2%[10.4 µM]	-8%	3%	7%	4%
O=C1/C(=C\c2ccco2)CCC/C1=C\c1ccco1	4%	-16%	16µM*	16%	?	14%	?	-4%	5%	-3%
O=C(NCC1CCCO1)C(c1ccc(F)cc1)N(CC1CCCO1)C(=O)c1ccc(-c2ccccc2)[nH]1 (stereo unspecified)	3%	2%	-1%	-8%	-6%	·	·	·	·	·
Nc1nc(=S)c2[nH]cnc2[nH]1	·	14µM*!	3.2µM*	·	88%	2%[38.3 µM]	7.1µM*	-12%	-12%	-5%
CCOC(=O)C(C(=O)OCC)c1cc(Br)c2noc3c2c1C(=O)c1ccccc1-3	-14%	-7%	0.35µM*	-92%	-23%	-18%	?	?	?	?
O=C(Nc1nc(-c2ccccc2)cs1)C1CCCN(S(=O)(=O)c2cccc([N+](=O)[O-])c2)C1 (stereo unspecified)	11%	-8%	0%	25%	-19%	·	·	·	·	·
CC(C(Sc1ccccc1N)c1ccccc1)[N+](=O)[O-] (stereo unspecified)	6%	25µM*	20µM*	-34%	-5%	?	32µM*	5%	9%	-4%
O=C(N/N=C/c1ccc2c(c1)OCO2)c1cccs1	?	-19%	-3%	-24%	1%	·	·	·	·	·
COc1ccc(CCn2c(NN=C(C)C)nc3c2c(=O)[nH]c(=O)n3C)cc1	-4%	4%	2.8µM*	8%	107%	-7%[38.3 µM]	-21%	13µM*	?	14µM*
COc1ccc(C(=O)N/N=C/c2ccccn2)cc1OC	-3%	-2%	16µM*	·	82%	-14%	-4%	1%	0%	1%
O=C(NNC(=O)c1cnccn1)c1ccc(Cl)cc1	2%	4%	13µM*	-8%	75%	-5%[10.4 µM]	-4%	-5%	5%	3%
